# PubChem BioAssay AID651640 (Broad Institute, 2012)
# Out of some 350,000 compounds screened, about 6,000 (1.7%) were called active. About 5% were inconclusive and are not listed. This is one part of a sample in which actives are shown more often than they occur. Rule as the data show it: active = CPE inhibition above about 20% (passing the limit was not always enough); inconclusive = no clear call, values can overlap the other calls; tested in BHK-21 cells.
# Experiment: inhibitors of DENV2 cytopathic effect, primary screen, cell-based, plate reader, single concentration (AID 651640);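 also: 0% = median of neutral control wells and 100% = median of positive control wells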
# Conditions: DENV2-infected cells, cytopathic effect rescue, at 9.99 µM, hits give high values
row,SMILES,CPE inhibition
1,CN(C)C(=O)CCc1ccc2c3c([nH]c2c1)[C@]1(CCC2CCCC2)[C@@H](C(=O)N2CCOCC2)C[C@H](CC(=O)NCc2ccco2)C(=O)N1CC3,-10.7% (inactive)
2,C[C@@H]1CCCCO[C@H](CN(C)S(=O)(=O)c2cccs2)[C@H](C)CN([C@@H](C)CO)C(=O)c2cc(NS(=O)(=O)c3cccs3)ccc2O1,-8.04% (inactive)
3,COc1ccc(NC(=O)Nc2ccc3c(c2)C(=O)N([C@H](C)CO)C[C@@H](C)[C@H](CN(C)Cc2ccccc2)O3)cc1,-6.1% (inactive)
4,CCOC(=O)[C@]12CCC=C1N(Cc1ccco1)C(=O)[C@H](CC(=O)N1CCSCC1)C2,-4% (inactive)
5,C[C@H]1CN([C@@H](C)CO)C(=O)Cc2cc(NC(=O)C3CCCCC3)ccc2O[C@H]1CN(C)C(=O)Nc1ccc(C(F)(F)F)cc1,-1.37% (inactive)
6,Cc1ccc(S(=O)(=O)N(C)C[C@H]2Oc3c(NS(=O)(=O)c4cccs4)cccc3C(=O)N([C@@H](C)CO)C[C@@H]2C)cc1,-0.283% (inactive)
7,O=S(=O)(Nc1ncnc2sccc12)c1cccc(F)c1,-1.13% (inactive)
8,C[C@@H]1CCCCO[C@H](CN(C)S(=O)(=O)c2cccs2)[C@@H](C)CN([C@@H](C)CO)C(=O)c2cc(NC(=O)Nc3ccc4c(c3)OCO4)ccc2O1,2.44% (inactive)
9,CC(C)c1cn(CC[C@@H]2CC[C@@H](NC(=O)C3CCC3)[C@@H](CO)O2)nn1,-3.48% (inactive)
10,C[C@@H]1CCCCO[C@@H](CN(C)Cc2ccc(C(=O)O)cc2)[C@H](C)CN([C@H](C)CO)C(=O)c2cc(NC(=O)Nc3ccc(F)cc3)ccc2O1,4.69% (inactive)
11,COC(=O)C1=C(C)N(Cc2cccc(C(F)(F)F)c2)C(=NCc2ccccc2)NC1c1ccccc1C(F)(F)F (configuration not stated),-6.35% (inactive)
12,COc1ccc(S(=O)(=O)Nc2cccc3c2O[C@@H](CN(C)S(=O)(=O)c2ccc(F)cc2)[C@H](C)CN([C@H](C)CO)C3=O)cc1,-7.57% (inactive)
13,CCCNC(=O)[C@H]1[C@H](CO)[C@H]2Cn3c(ccc(-c4cccc(F)c4)c3=O)[C@@H]1N2C(=O)CC,0.06% (inactive)
14,CN(C)C(=O)c1ccc(-c2ccc([C@H]3[C@@H](CO)N4C(=O)CN(C(=O)CC5CC5)C[C@@H]34)cc2)cc1,-1.06% (inactive)
15,CCC(=O)N1CC2(C1)[C@H](c1ccccc1)[C@@H](CO)N2C(=O)c1ccccc1,-0.875% (inactive)
16,CCOC(=O)c1c(NC(=O)CSc2cn(CC)c3ccccc23)sc2c1CCC2,5.51% (inactive)
17,Cc1noc(C)c1NC(=O)Nc1ccc2c(c1)CC(=O)N([C@@H](C)CO)C[C@@H](C)[C@H](CN(C)C(=O)NC1CCCCC1)O2,1.27% (inactive)
18,COCCn1c(SCC(=O)Nc2ccc(F)cc2F)nc2c(c1=O)SCC2,-1.37% (inactive)
19,CCC(=O)N(C)C[C@@H]1Oc2cc(C#C[C@H](C)O)ccc2S(=O)(=O)N([C@H](C)CO)C[C@@H]1C,8.89% (inactive)
20,CO[C@@H]1CN(C)C(=O)c2cc(NC(=O)c3ccccc3)ccc2OC[C@H](C)N(C(=O)CN(C)C)C[C@H]1C,-4.5% (inactive)
21,CCCNC(=O)c1cc2c(c(-c3cccc(-c4ccc(C#N)cc4)c3)n1)[C@@H](CCO)N(C(=O)CC)C2,4.99% (inactive)

row,SMILES,CPE inhibition
1,Nc1c(C(=O)c2cccs2)sc2nsc(SCCN3CCCCC3)c12,29.4% (active)
2,Cc1ccccc1C(=O)O,0.715% (inactive)
3,C[C@@H]1CN([C@H](C)CO)C(=O)c2cc(-c3cccc(C#N)c3)cnc2O[C@H]1CN(C)C(=O)C1CCC1,27.5% (active)
4,C[C@@H]1CN([C@@H](C)CO)C(=O)c2cc(C#Cc3ccncc3)cnc2O[C@@H]1CN(C)C(=O)CN(C)C,-5.91% (inactive)
5,CCCCNc1c(-c2ccc(OC)c(Sc3ccc(OC)cc3)c2)nc2ccc(Cl)cn12,30.7% (active)
6,CC(C)NC(=O)N(C)C[C@H]1Oc2ncc(-c3ccccc3F)cc2C(=O)N([C@@H](C)CO)C[C@@H]1C,-8.68% (inactive)
7,CCCNC(=O)N1[C@@H](C#N)[C@H](c2ccc(-c3ccc(C(=O)N(C)C)cc3)cc2)[C@@H]1CO,-5.96% (inactive)
8,O=C(Nc1ncccc1O)c1ccc(S(=O)(=O)N2CCCCCC2)cc1,71.9% (active)
9,O=C(C1CCN(S(=O)(=O)c2ccc(Br)s2)CC1)N1CCN(C2CCCCC2)CC1,66.2% (active)
10,CCCCc1nc2cc(C(=O)NCCc3cnn(C)c3)ccc2o1,36% (active)
11,CC(C)C1C(=O)N(Cc2cn(CCC3OCCO3)nn2)CCS(=O)(=O)N1Cc1ccc(-c2ccccc2C(F)(F)F)cc1 (configuration not stated),-6.47% (inactive)
12,COc1ccc(S(=O)(=O)N[C@H]2C=C[C@@H](CC(=O)O)O[C@@H]2CO)cc1,-1.75% (inactive)
13,C[C@@H]1CN([C@@H](C)CO)C(=O)c2cccc(N(C)C)c2O[C@@H]1CN(C)S(C)(=O)=O,1.61% (inactive)
14,COc1ccc(NC(=O)N(C)C[C@H]2Oc3c(NC(=O)Nc4cccc5ccccc45)cccc3C(=O)N([C@H](C)CO)C[C@@H]2C)cc1,15.2% (inactive)
15,C[C@@H]1CCCCO[C@H](CN(C)C(=O)NC2CCCCC2)[C@H](C)CN([C@H](C)CO)C(=O)c2cc(NC(=O)Nc3ccc(F)cc3)ccc2O1,-5.97% (inactive)
16,CO[C@@H]1CN(C)C(=O)c2cc(NC(=O)c3ccc4c(c3)OCO4)ccc2OC[C@H](C)N(CCC(F)(F)F)C[C@H]1C,2.23% (inactive)
17,CCNC(=O)[C@H]1[C@H](CO)[C@H]2Cn3c(cccc3=O)[C@H]2N1C(=O)C1CCCC1,3.43% (inactive)
18,CCOC(=O)C1(Cc2ccccc2C)CCCN(C(=O)CCc2c(C)noc2C)C1 (configuration not stated),49.6% (active)
19,CO[C@H]1CN(C)C(=O)c2cc(NS(=O)(=O)CC(F)(F)F)ccc2OC[C@@H](C)N(C(=O)c2ccc3c(c2)OCO3)C[C@@H]1C,15.3% (inactive)
20,CN(C)C(=O)c1ccc(-c2ccc([C@@H]3[C@@H](CO)N4CCCCN(Cc5cncnc5)C[C@@H]34)cc2)cc1,5.96% (inactive)
21,COc1ccc(S(=O)(=O)N(C)C[C@H]2OCCCC[C@@H](C)Oc3ccc(NC(=O)c4ccncc4)cc3C(=O)N([C@H](C)CO)C[C@@H]2C)cc1,-4.42% (inactive)
